The values that follow come from PubChem BioAssay (NCI).

Compounds without any hit were thinned out: in the full panel of roughly 83,000, 20% have a hit.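 Cells were grown in 96-well plates and exposed to the test compound at a single concentration for 48 hours; results are reported as percent growth, with values below 10 considered active.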 Values without a mark were called inactive. The source made the active and inactive calls.

Common to all, as to experiment: NCI-60 one-dose screen, 48 h (100 = growth as untreated, 0 = no growth, -100 = all killed)
Settings in all cases: 10 µM unless noted

Assay [1] relates to NCI-H23 lung.
Assay [2] concerns NCI-H226 lung.
Assay [3] concerns NCI-H322M lung.
Assay [4] has as its system HOP-62 NSCLC.
Assay [5] deals with NCI-H460 lung.
Assay [6] relates to HOP-92 NSCLC.
For assay [7], the system named is NCI-H522 lung.
The test system of assay [8] is A549/ATCC NSCLC.
Assay [9] relates to 786-0 renal.
For assay [10], the system named is COLO 205 colon.

Consider `N#Cc1c(NC(=O)c2ccccc2C(F)(F)F)sc2c1CCC(=O)C2`, for which the growth in [1] was 3.19% (active); in [2], 13.6%; in [3] it was 95.5%; in assay [4] it was 33%; in assay [5], 13.5%; in assay [6], -36.7% (active). The growth in [7] is -4.76% (active); in assay [8], 75.4%; in assay [9], 28.7%; in assay [10], -18.2% (active).
On to `CS(=O)(=O)c1nccc(-c2c(-c3ccc(F)c(OCc4ccccc4)c3)nc3sccn23)n1`, for which the growth was 98.4% in assay [1]; 82.1% in [2]; 22.3% in [3]; 105% in assay [4]; 43.5% in assay [5]; -5.33% (active) in assay [6]. The growth was 74.1% in assay [7], 103% in assay [8], 80.5% in assay [9] and 106% in assay [10].
With `COc1cc(/C=C/C(=O)c2ccc(NC(=O)CSc3nnc(-c4ccc5nc(-c6ccccc6)[nH]c5c4)o3)cc2)cc(OC)c1OC`, the growth in assay [1] is 92.7%; in assay [2] it was 99.3%; in assay [3], 96.9%; in assay [4], 114%; in [5], 92.5%; in [6] it was 142%. Further, the growth is 95.3% in assay [7], 105% in [8], 75.4% in assay [9] and 115% in [10].
In the case of `CCOC(=O)c1c(Nc2ccccc2)nn2c(-c3ccc(OC)c(OC)c3)ccnc12`, the growth is 70.8% in assay [1]; 54.9% in [2]; 92.5% in assay [3]; 72.7% in assay [4]; 47.9% in [5]; 5.27% (active) in [6]. For the same compound, the growth was 69.3% in assay [7], 52.6% in assay [8], 37.6% in assay [9] and 55.7% in assay [10].
For `CN(c1ccc(F)cc1)S(=O)(=O)c1ccc(-c2cnc(C3CC3)o2)cc1`, the growth in assay [1] is 30.5%; in assay [2], 60.5%; in assay [3], 45.6%; in assay [4] it was 44.1%; in [5] it was 17.2%; in [6] it was 81.1%. In addition, the growth was 25.6% in assay [7], 31.1% in [8], 50.3% in assay [9] and 6.42% (active) in assay [10].
On to `Oc1ccc(CSc2nnc(-c3ccc(Br)cc3)o2)c2cccnc12`, for which the growth in assay [1] was 38.3%; in assay [2] it was 61.5%; in assay [3], 35.7%; in assay [4] it was 21.9%; in assay [5], 10.8%; in assay [6], 5.88% (active). In addition, the growth in assay [7] was 29.4%; in assay [8], 29.8%; in [9], 39.9%; in [10] it was 100%.
Turning to `O=C1/C(=C/c2ccccc2[N+](=O)[O-])Oc2ccc(O)cc21`, the growth was 43.7% in [1]; 78.6% in assay [2]; 79.8% in assay [3]; 78.3% in [4]; 72.3% in assay [5]; 80% in [6]. Further, the growth in assay [7] was -5.14% (active); in assay [8] it was 84.8%; in [9], 46.3%; in assay [10], 20.2%.
Consider `O=C1[C@H]2Cc3c([nH]c4ccccc34)[C@@H](c3ccc(Cl)cc3)N2C(=O)CN1C1CCN(Cc2c(Cl)cccc2Cl)CC1`, for which the growth in assay [1] was 27.7%; in assay [2], 81.6%; in assay [3] it was 103%; in assay [4], 84.9%; in assay [5], 86%; in assay [6] it was 21.5%. The growth in [7] is 74.6%; in assay [8] it was 87.6%; in [9], -64% (active); in [10], 103%.
With `COc1ccc(NC(=O)Cn2cc(CN3C(=O)c4ccc([N+](=O)[O-])cc4C3=O)nn2)cc1`, the growth in [1] is 99.7%; in [2], 96.4%; in assay [3] it was 106%; in [4], 107%; in assay [5] it was 106%; in assay [6] it was 85.6%. Also, the growth was 99.9% in [7], 102% in [8], 107% in assay [9] and 122% in [10].
Take `COC(=O)[C@@]1(C)CC[C@]2(C)CC[C@]3(C)C(=CC(=O)[C@@H]4[C@@]5(C)Cc6c(n(CC#CCN7CCN(C)CC7)c7ccccc67)C(C)(C)[C@@H]5CC[C@]43C)[C@@H]2C1`: the growth in assay [1] is 84.7%; in assay [2] it was 98.5%; in assay [3] it was 91.5%; in assay [4], 113%; in assay [5], 22.4%; in assay [6] it was 83%. The growth in [7] is 100%; in [8] it was 69.4%; in assay [9], 67.8%; in [10] it was 94.2%.
On to `COc1ccc(N)cc1C(=O)Nc1cccc(-c2cc(=O)c3c(OC)c(OC)c(OC)cc3o2)c1`, for which the growth is 63.7% in assay [1]; 61.7% in [2]; 72.5% in assay [3]; 69.6% in assay [4]; 61.5% in [5]; 8.78% (active) in [6]. The growth in assay [7] was 60.5%; in [8], 69.3%; in [9], 53.8%; in assay [10], 84.7%.
Regarding `O=C1c2c(c3c4cc(Br)ccc4[nH]c3c3ccc4ccccc4c23)C(=O)N1CCN1CCNCC1`, the growth was 77.1% in assay [1]; 87.6% in assay [2]; 95.6% in assay [3]; 60.9% in assay [4]; 36.5% in assay [5]; 82.5% in [6]. Also, the growth was 74.3% in assay [7], 54.4% in assay [8], 76.5% in [9] and 86.5% in assay [10].
As to `CCOC(=O)c1c(NCC(=O)Nc2cccc([N+](=O)[O-])c2)sc2c1CCCC2`, the growth in assay [1] was -70.8% (active); in assay [2], -58.1% (active); in assay [3] it was -29.2% (active); in assay [4], -48.4% (active); in assay [5], -51.5% (active); in [6], -24.7% (active). Further, the growth is -67% (active) in assay [7], -13.8% (active) in assay [8], -32% (active) in assay [9] and -56.2% (active) in [10].
